GPR151 activ – activators of human GPR151 | PathHunter beta-arrestin GPR151 cells, luminescence | activation, % at 11.2 µM | AID 1508602 | 650,000 tested, 1% active | Q8TDV0; in the data active = activation above about 4.9%;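 note: 0% = median of compound wells and 100% = cells with positive control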
TEAD-YAP block – TEAD-YAP interaction inhibition; HEK-TIYL cells, TEAD-Gal4/YAP UAS-luciferase luminescence; inhibition, % at 9.12 µM; 640,000 tested, 1.4% active; AID 1259422; in the data active = inhibition above about 32%;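 note: 0% = median of test compound wells and 100% = reference inhibitor wells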
FBW7 act – human FBW7 E3 ligase activation, primary screen; AlphaScreen FBW7–phospho-cyclin E peptide binding, activator screen; normalized activity (activation), % at 26.1 µM; 650,000 tested, 0.13% active; in the data active = normalized activity above about 1.9%;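 note: purified mutant Fbw7 with reduced substrate affinity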
MITF inh – human MITF inhibition, primary screen | O75030 | AlphaScreen MITF homodimerization, bead proximity signal | inhibition, % at 2.6 µM | 650,000 tested, 0.91% active | AID 1259374; in the data active = inhibition above about 50%;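 note: 0% = vehicle wells with protein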
Target sequence (O75030 whole entry, looked up): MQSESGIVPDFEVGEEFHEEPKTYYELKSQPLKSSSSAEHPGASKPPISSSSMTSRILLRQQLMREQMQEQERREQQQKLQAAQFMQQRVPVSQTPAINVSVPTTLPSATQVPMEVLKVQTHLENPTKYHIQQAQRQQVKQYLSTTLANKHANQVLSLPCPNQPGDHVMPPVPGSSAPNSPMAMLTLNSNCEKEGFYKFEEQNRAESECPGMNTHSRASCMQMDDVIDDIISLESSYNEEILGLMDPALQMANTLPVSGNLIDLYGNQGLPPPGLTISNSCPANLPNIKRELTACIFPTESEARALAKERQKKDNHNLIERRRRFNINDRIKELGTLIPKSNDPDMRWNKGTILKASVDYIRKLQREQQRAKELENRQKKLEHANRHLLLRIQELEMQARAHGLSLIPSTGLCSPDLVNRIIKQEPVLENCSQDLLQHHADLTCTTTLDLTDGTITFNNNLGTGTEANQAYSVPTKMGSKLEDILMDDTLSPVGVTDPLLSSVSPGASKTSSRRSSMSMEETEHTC
GPR151 confirm – confirmation of human GPR151 activators; shares compounds with GPR151 activ; GPR151 PathHunter beta-arrestin cells, luminescence, 90 min; % of EA-reagent control over plate median; activation, % at 11.2 µM; 6,700 tested, under 10 active; AID 1508609;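 active = mean percent activation across replicates above the confirmation screen cutoff of 4.91%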
GPR119 counter – counter-screen for GPR151 activators: effect on human GPR119; shares compounds with GPR151 activ; GPR119 PathHunter beta-arrestin cells, luminescence, 90 min; 0 = compound-well median, 100 = enzyme-acceptor control; activation, % at 11.2 µM; 6,700 tested, 0.3% active;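 active = mean percent activation in the counterscreen above 29.09%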;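 note: counterscreen on off-target GPR119 to flag nonselective hits from the GPR151 activator screen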
An asterisk follows results filed as active; . = not tested or not shown. A selection: hits, their analogues and other compounds. The true share with any hit is near 3.4%.

SMILES	GPR151 activ	TEAD-YAP block	FBW7 act	MITF inh	GPR151 confirm	GPR119 counter
CC(C)CNc1ncnc2c1c(-c1ccccc1)cn2-c1ccc(Cl)cc1	0	-6	0	6	.	.
O=C(CN1CCN(S(=O)(=O)c2ccc(Br)cc2)CC1)Nc1ccc(Cl)c(C(F)(F)F)c1	5.8*	11	0	-5	-1	-6
CCCCOc1ccc(C(=O)Nc2ccc(C34CC5CC(CC(C5)C3)C4)cc2)cc1	0	-5	0	-5	.	.
O=C(COc1ccc(Cl)cc1)Nc1ccc(-c2cn3cccnc3n2)cc1	8.6*	-5	23*	-6	3	11
CCOC1=NN(c2ccc([N+](=O)[O-])cc2)C(=O)/C1=C\c1ccc(OC)cc1	0	2	0	-3	.	.
Cc1cccn2c(=O)c(/C=C(\C#N)C(=O)N3CCCCC3)c(Oc3ccc(F)cc3)nc12	5.7*	11	0	-16	0	-11
CCCc1cc2c(=O)c(-c3ccc4c(c3)OCO4)c(CC)oc2cc1O	2	10	0	-8	.	.
CC(C(=O)N1CCC(O)(c2ccccn2)CC1)n1ncc2ccccc2c1=O (stereo unspecified)	0	-1	0	5	.	.
COc1ccc(O)c(C2=Nc3ccccc3N=C(c3cccc(Br)c3)C2)c1	5.5*	-67	0	7	0	6
COc1ccc(C(=O)N2CC(=O)N(CCc3ccccc3)C(=O)C2)cc1	0	-5	0	13	.	.
O=C(Nc1ccc(C23CC4CC(CC(C4)C2)C3)cc1)c1cc([N+](=O)[O-])ccc1Cl	0	30	0	12	.	.
O=C(CSc1ccc2nnc(-c3cccnc3)n2n1)N1CCCCC1CCn1ccnc1 (stereo unspecified)	7.7*	0	1	31	1	2
O=C(c1ncoc1-c1cccs1)N1CCN(c2ccccc2F)CC1	5.1*	-21	0	-3	1	2
COc1cc(/C=c2\sc3n(c2=O)C(c2c(OC)ccc4ccccc24)C(C(C)=O)=C(C)N=3)ccc1OCc1ccccc1C#N (stereo unspecified)	0	-11	0	1	.	.
NCCCNc1c2c(nc3cc(-c4cccc(F)c4)nn13)CCC2	0	-6	0	-5	.	.
CCOC(=O)N1CCN(c2c(NC3CCC(C)CC3)c(=O)c2=O)CC1 (stereo unspecified)	5.0*	-3	0	1	0	9
CN(C)CCOc1cccc(CN[C@H]2C[C@H]3C(=O)N[C@@H](CC4CCCCC4)C(=O)N3C2)c1	3	-9	0	4	.	.
COc1ccccc1OCCCC(=O)Nc1nnc(C2CCCCC2)s1	5.2*	-1	0	6	1	5
COc1cccc2c(SCC(=O)N/N=C/c3ccc(O)cc3O)cc(C)nc12	0	-7	-2	-2	.	.
COc1cccc(C2C(C(=O)Nc3cccc(C)n3)=C(C)NC3=C2C(=O)CCC3)c1 (stereo unspecified)	-1	-2	0	-15	.	.
O=C1CCCN1CCn1cnc2c(NC3CC3)nc(Nc3ccncc3)nc21	12*	1	0	0	0	-3
O=C(O)CCC(=O)N1N=C(c2c(-c3ccccc3)c3cc(Br)ccc3[nH]c2=O)CC1c1ccco1 (stereo unspecified)	5.4*	8	0	-7	0	3
COc1cccc(C(=O)/C=C\Nc2ccc(S(=O)(=O)N=C(N)N)cc2)c1	-1	-2	0	15	.	.
COc1ccc(-c2nc(NC(C)=O)sc2C)cc1OC	6.0*	12	0	12	-1	-8
Fc1ccc(-c2nnc3sc(CN4CCc5ccccc5C4)cn23)cc1	0	1	0	15	.	.
SMILES	GPR151 activ	TEAD-YAP block	FBW7 act	MITF inh	GPR151 confirm	GPR119 counter
c1cc(-n2cnc3c(Nc4ccc5c(c4)OCO5)nc(N4CCC(N5CCOCC5)CC4)nc32)cs1	-1	19	0	14	.	.
O=C(CSc1nc(N2CCCCC2)nc(N2CCCCC2)n1)Nc1ccc(F)cc1	9.8*	0	0	-18	1	-1
COc1cccc2cc(C(=O)Nc3cccc4ccccc34)c(=O)oc12	-1	-2	0	-9	.	.
Cc1cc(C)nc(SCC(=O)NNC(=O)c2ccccc2Br)n1	6.0*	11	0	20	0	0
Cc1cccc(C(=O)Oc2ccc(/C=N/NC(=O)c3ccccc3N)cc2)c1	-1	-21	0	-5	.	.
CC1CN(C(=S)NC(=O)C(C)(C)C)CC(C)O1 (stereo unspecified)	7.3*	-2	0	-4	1	-5
CCOC(=O)C(=O)Nc1ncc(Cl)s1	5.4*	11	0	4	0	6
O=C(NC1CC1)c1ccc(-c2nc3ncnc(NCc4nc5ccccc5[nH]4)c3[nH]2)cc1	6.3*	-19	0	1	0	-2
O=S(=O)(N/N=C/c1cccc(Cl)c1)c1ccc(Cl)cc1	5.2*	-9	0	15	-2	-6
COc1ccc(OCCNC(=O)c2ccc(-c3ccco3)nc2NCc2cccnc2)cc1	1	-3	0	17	.	.
Cc1ccc(OC(C)C(=O)NNC(=S)NCC2CCCO2)c([N+](=O)[O-])c1 (stereo unspecified)	1	5	0	5	.	.
CC(C)C[C@@H]1NC(=O)[C@@H]2C[C@H](NCc3ccc(C(C)C)cc3)CN2C1=O	-1	3	0	2	.	.
Cc1c(N2C(=O)c3ccc(Br)cc3C2=O)c(=O)n(-c2ccccc2)n1C	5.2*	-5	0	3	0	-4
O=C(N/N=C/c1cccc(O)c1)c1cccnc1	5.8*	-1	0	6	-1	-11
CCc1nnc(NC(=O)c2sc3nc4c(cc3c2N)CCC4)s1	-1	-76	0	1	.	.
O=C(N/N=C/c1ccc(Cl)c([N+](=O)[O-])c1)c1cc(-c2ccccc2)n[nH]1	7.2*	-8	0	21	0	-10
NC(=O)c1cc2ccccc2cc1Nc1ccnc(Nc2ccc(N3CCOCC3)cc2)c1	6.5*	83*	0	34	0	0
CC(C)c1ccc(N(C)S(=O)(=O)c2ccc3[nH]cc(C(=O)NCCN4CCOCC4)c(=O)c3c2)cc1	5.1*	-1	0	-18	-1	0
CC(=O)NC(c1ccc(C)cc1)c1cc([N+](=O)[O-])c2cccnc2c1O (stereo unspecified)	1	-10	-1	31	.	.
O=C(CNCC1CCCCC1)Nc1cccc(F)c1	1	-17	0	26	.	.
Cc1ccc(-c2ccc(CN3CCN(C)C(CCO)C3)cc2)o1 (stereo unspecified)	2	-15	0	3	.	.
COc1ccc(CN2CCN(Cc3ccc(OC)c(OC)c3OC)CC2)c(OC)c1	11*	2	0	41	-1	8
CC1(C)c2ccccc2N(CC(N)=O)C12C=Cc1cc([N+](=O)[O-])ccc1O2 (stereo unspecified)	2	-1	0	-2	.	.
COc1ccc(CN2CCN(Cc3cnc(-c4ccccc4)s3)CC2CCO)cc1C (stereo unspecified)	6.7*	13	0	-5	0	-4

Screening results deposited in PubChem by The Scripps Research Institute Molecular Screening Center.
